Source: PubChem BioAssay (NCATS)
Records with an inconclusive call do not appear. Activity calls are given as the source filed them. The call rests on the fitted dose curve; in most records, active means well fitted cell-killing curve with a large enough effect; inconclusive means small, poorly fitted or top-dose-only effect; inactive means flat fitted curve, though single readings scatter.

assay: qHTS of pediatric cancer cell lines to identify multiple opportunities for drug repurposing: Primary screen for RD cells (AID 1347104); conditions: RD rhabdomyosarcoma viability, CellTiter-Glo luminescence, 48 h; series mostly up to 46 µM; activity change, negative = cytotoxic: at the top concentration; further: nearly all actives have a fitted effect of over 55% in size
Source text: Drug repurposing or repositioning has been offered as a strategy for drug development in oncology programs. This approach has special potential for childhood cancers and other rare or orphan diseases, where the expected return on new drug development has been a disincentive to pharmaceuticals. […] In this project we exploit the poly-pharmacology of drugs to discover new indications via phenotypic screening of a panel of 19 well-characterized cell lines derived from solid tumors seen in children and adolescents. The goal is to identify approved drugs with previously unrecognized anticancer properties that has the potential to reveal new mechanisms and biological processes involved in carcinogenesis or drug resistance. We employed a titration-based paradigm (quantitative high-throughput screening or qHTS), where all compounds were tested at multiple concentrations for their effect on cell viability. Concentration-response curves (CRCs) were derived directly from the primary screen, and both potency and efficacy values were used to identify compounds with robust bioactivity profiles. We screened the NIH Chemical Genomics Center (NCGC) Pharmaceutical Collection (NPC) and Mechanism Interrogation Plate (MIPE) small molecule collections of approved and investigational compounds against these cell lines; and measured metabolically active cells after 48 hours of compound treatment as a proxy for cell viability. […] Assay Submitter: Nathalia J. Martinez, National Center for Advancing Translational Sciences, National Institutes of Health, Rockville, MD, USA; email: natalia.martinez@nih.gov Shen, M et al. Quantitative high-throughput phenotypic screening of pediatric cancer cell lines identifies multiple opportunities for drug repurposing. Oncotarget 2017 Dec 19;9(4):4758-4772. PMID 29435139.
The cells were obtained from University of North Carolina (UNC), Pediatric Preclinical Testing Program (PPT), and Coriell Institute (CI). qHTS cell viability assay: Cells were assayed in growth media at a density of 500-1,000 cells/well. Five microliters of cells were dispensed into 1,536-well, white, solid-bottom, TC-treated plates (Greiner Bio One) using a multidrop dispenser and incubated at 37 degrees C, 5% CO2, under a humidified atmosphere for 5 hours. Twenty-three nanoliters of compounds and controls (neutral control DMSO or positive control bortezomib at final concentration of 2.3 µM) were subsequently transferred by Kalypsys pintool. For primary screens, the MIPE collection was tested at 11-point dilutions (final concentrations range from 0.78 nM to 46 µM) and the NPC collection at 8-point dilutions (final concentrations range from 0.59 nM to 46 µM). Compounds tested in follow-up screens were assayed at 11-point dilutions. Cells were incubated for 48 hours, followed by addition of 3 µL of CellTiter-Glo (Promega). After a 15 min incubation at room temperature, samples were analyzed for luminescence intensity using a ViewLux High-throughput CCD imager equipped with clear filters.
Potency means the concentration at half of the fitted maximal effect.

SMILES | activity change, negative = cytotoxic | Potency
CCOc1ccc(NC(=O)CC(C)O)cc1 (stereo not given) | -6.01% (inactive) | 
CCOC(=O)/C=C(C)/C=C/C=C(C)/C=C/c1c(C)cc(OC)c(C)c1C | -8.29% (inactive) | 
c1ccc(CNCCNCc2ccccc2)cc1 | 0.633% (inactive) | 
CC1(C)OC[C@@H](COC(=O)CCc2ccc(OC[C@@H](O)CNCCNC(=O)N3CCOCC3)cc2)O1 | 2.26% (inactive) | 
CN(C)/N=N/c1nc[nH]c1C(N)=O | -2.13% (inactive) | 
C[n+]1c2cc(N)ccc2cc2ccc(N)cc21 (tested in a mixture with another compound) |  | 15 µM (active)
Cc1ccc(Nc2c(F)cccc2Cl)c(CC(=O)O)c1 | 19.3% (inactive) | 
NC[C@H]1O[C@H](O[C@H]2[C@H](O[C@@H]3O[C@H](CO)[C@@H](O)[C@H]3O)C(O)[C@H](N)C[C@@H]2N)[C@H](N)[C@@H](O)[C@@H]1O (stereo not given in full) | 14% [at 9.22 µM] (inactive) | 
O=C1OC2(c3ccc(O)cc3Oc3cc(O)ccc32)c2ccccc21 | 1.85% (inactive) | 
CC1(C)O[C@@H]2C[C@H]3[C@@H]4C[C@H](F)C5=CC(=O)C=C[C@]5(C)[C@H]4[C@@H](O)C[C@]3(C)[C@]2(C(=O)CO)O1 | -0.801% (inactive) | 
CCCCc1nc(Cl)c(CO)n1Cc1ccc(-c2ccccc2-c2nn[nH]n2)cc1 | 12.3% (inactive) | 
O=c1c(-c2ccccc2)c1-c1ccccc1 |  | 18.8 µM (active)
CCN(CC)C(=O)/C(C#N)=C/c1cc(O)c(O)c([N+](=O)[O-])c1 | -12.3% (inactive) | 
O=c1ccc2ccccc2o1 | 14.8% (inactive) | 
CC[N+](CC)(CCNC(=O)C(=O)NCC[N+](CC)(CC)Cc1ccccc1Cl)Cc1ccccc1Cl | 5.7% (inactive) | 
O=S1(=O)c2cccc3cccc(c23)N1CCCN1CCN(c2ccc(F)cc2)CC1 | -18.5% (inactive) | 
CC(=O)OCC(=O)[C@@]12OC(C)(C)O[C@@H]1C[C@H]1[C@@H]3C[C@H](F)C4=CC(=O)C=C[C@]4(C)[C@@]3(F)[C@@H](O)C[C@@]12C | 15.1% (inactive) | 
COc1ccc(OC)c(C(O)CNC(=O)CN)c1 (stereo not given) | 15.8% (inactive) | 
O=C(OCC(O)CO)c1ccccc1Nc1ccnc2cc(Cl)ccc12 (stereo not given) | -22.1% (inactive) | 
Nc1ccc(/C=C/c2ccc(N)cc2S(=O)(=O)O)c(S(=O)(=O)O)c1 | 13.1% [at 0.597 µM] (inactive) | 

SMILES | activity change, negative = cytotoxic | Potency
COC(=O)CCc1ccc(OCC(O)CNC(C)C)cc1 (stereo not given) | -8.8% (inactive) | 
C=C1C[C@H]2[C@@H]3C=C(C)C4=CC(=O)CC[C@]4(C)[C@H]3CC[C@]2(C)[C@@]1(OC(C)=O)C(C)=O | 1.61% (inactive) | 
CCCCC(CC)CN=C(N)NC(N)=NCCCCCCN=C(N)NC(N)=NCC(CC)CCCC (stereo not given) |  | 5.96 µM (active)
Cc1onc(-c2c(Cl)cccc2Cl)c1C(=O)N[C@@H]1C(=O)N2[C@@H]1SC(C)(C)[C@@H]2C(=O)O | 13.9% (inactive) | 
C=CCc1ccc(O)c(OC)c1 | 0.618% (inactive) | 
C[C@]12C=CC(=O)C=C1CC[C@@H]1[C@@H]2[C@@H](O)C[C@@]2(C)[C@H]1CC[C@]2(O)C(=O)CO | -1.2% (inactive) | 
OC[C@H]1O[C@@H](n2cnc3c(=S)nc[nH]c32)[C@H](O)[C@@H]1O | -4.43% (inactive) | 
CCCCCCCCCCCCCCNCCO | -14.3% (inactive) | 
NCCC(O)(P(=O)(O)O)P(=O)(O)O | 15% (inactive) | 
O=C1c2ccccc2C(=O)C1c1ccccc1 | 14.2% (inactive) | 
C=C1C(=C/C=C2\CCC[C@]3(C)[C@@H]([C@H](C)/C=C/[C@@H](O)C4CC4)CC[C@@H]23)C[C@@H](O)C[C@@H]1O | -19.3% (inactive) | 
NC(=O)c1cc[n+](CC2=C(C(=O)[O-])N3C(=O)[C@@H](NC(=O)Cc4cccs4)[C@H]3SC2)cc1 | 7.25% (inactive) | 
OCc1ccccc1O | 9% (inactive) | 
O=C(COc1ccc(Cl)cc1)N1CCN(Cc2ccc3c(c2)OCO3)CC1 | -15.8% (inactive) | 
Cc1cccc(C)c1NC(=O)CN1CCN(CCCC(c2ccc(F)cc2)c2ccc(F)cc2)CC1 | 3.24% (inactive) | 
CC(C)COC(=O)c1ccc(N)cc1 | 9.5% (inactive) | 
CO/N=C1\CN(c2nc3c(cc2F)c(=O)c(C(=O)O)cn3C2CC2)CC1CN (stereo not given) | -3.18% (inactive) | 
CCCCC(=O)O[C@]1(C(=O)CO)CC[C@H]2[C@@H]3CCC4=CC(=O)CC[C@]4(C)[C@H]3[C@@H](O)C[C@@]21C | 8.34% (inactive) | 
COc1cccc2c1C(=O)c1c(O)c3c(c(O)c1C2=O)C[C@@](O)(C(C)=O)C[C@@H]3O[C@H]1C[C@H](N)[C@H](O)[C@H](C)O1 |  | 1.19 µM (active)
CC(=O)OCC(=O)[C@@]1(OC(C)=O)[C@@H](C)C[C@H]2[C@@H]3C[C@H](F)C4=CC(=O)C=C[C@]4(C)[C@@]3(F)[C@@H](O)C[C@@]21C | 1.85% (inactive) | 
